Test results: PubChem BioAssay

Assay: probe aLAP1 signal on lysate-treated microarray – cell lysate, small-molecule microarray, COS7 lysate, primary screen (AID 1124);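 note: lysate comes from COS7 cells expressing LAP1 and is applied at 0.3 µg/mL; score merges spot fluorescence near 667 nm with signal-to-noise over triplicate slides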
Conditions: probe aLAP1, fluorescence, higher = more signal

| Structure (SMILES) | composite z-score |
| --- | --- |
| CN1CCC(CCCO)=CC1C1CC1 (centres undefined) | -0.569 |
| NC(=O)NCC#Cc1ccc2c(c1)[C@]1(C(=O)N2)[C@H](C(=O)N2CCCCCCC2)[C@H]2C(=O)O[C@H](c3ccccc3)[C@H](c3ccccc3)N2[C@@H]1c1ccccc1OCCO | 1.26 |
| C=CCC(OC(C)=O)[C@@H]1[C@@H](N(Cc2cc3ccccc3o2)C(=O)c2ccc(C)cc2)c2cc(OCCCO)ccc2N1C(=O)c1ccc2ccccc2n1 (some centres undefined) | -0.348 |
| CO[C@H]1COC(=O)[C@H](C)COC(=O)[C@H](Cc2ccccc2)NC(=O)CC=C[C@H]1C | 0.266 |
| C=CC[C@@]12N=C(c3ccc(OCCCO)cc3)O[C@@H]1c1ccccc1CN(Cc1ccccc1)C2=O | 0.377 |
| CCCC[C@@H]1C[C@H]1[C@@H](NC(=O)c1cccs1)c1ccc(Cl)cc1 | -0.0875 |
| CO[C@H]1COC(=O)[C@H](CCSC)NC(=O)CC=C[C@@H](C)COC(=O)[C@@H](OCc2ccccc2)C=C[C@@H]1C | -0.0638 |
| O=C1c2ccccc2[C@@]2(Cc3ccccc3N(CC(F)(F)F)C2=O)[C@H](c2ccc(CO)cc2)N1C1CCCCC1 | 0.48 |
| CC(C)(C)OC(=O)CC[C@@]1(C(=O)NCc2ccccc2)N=C(c2ccc(OCCCO)cc2)O[C@@H]1c1ccccc1 | 0.494 |
| CC[C@H]1C2=C3C(CC[C@H]4C(OC)OC[C@](C)([C@@H]34)N(C(=O)OC(C)(C)C)C2)C(CO)C1CO (some centres undefined) | 0.903 |
| CO[C@]12C=C(Br)[C@@H](C[C@@H]1c1ccccc1)[C@@]1(CO1)C2=O | -0.0571 |
| COCCOC(=O)N1C(=O)[C@@]2(c3cc(C#CC4=CCCCC4)ccc31)[C@H](C(=O)NC[C@H](O)c1ccccc1)[C@H]1C(=O)O[C@H](c3ccccc3)[C@H](c3ccccc3)N1[C@@H]2c1ccc(OCCO)cc1 | -0.0647 |
| C=C(CCCC)/C(=C/C[C@@H](OC(=O)c1ccncc1)c1cccc(OCCO)c1)c1cc(C(=O)OC)ccc1OC | 1.05 |
| COCCOC(=O)N1C(=O)[C@@]2(c3cc(C#CCC(C(=O)OC)C(=O)OC)ccc31)[C@H](C(=O)N1CCN(c3ncccn3)CC1)[C@H]1C(=O)O[C@H](c3ccccc3)[C@H](c3ccccc3)N1[C@@H]2c1ccc(O)cc1 | 0.695 |
| Cc1ccc(N2C(=O)c3ccccc3[C@](C)(C(=O)O)[C@@H]2c2ccc(CO)cc2)nc1 | 0.067 |
| CN(C)CCCC[C@@H]1NC(=O)[C@@H]2C[C@H](C(=O)NCCCCCNC(=O)CS)[C@H](c3ccc(O)cc3)N2C1=O | 0.24 |
| C=CCC(OC(C)=O)[C@@H]1[C@@H](N(Cc2ccc(-c3cccc(C(F)(F)F)c3)o2)C(=O)Cc2ccc(F)cc2)c2cc(OCCCO)ccc2N1C(=O)c1ccc(-c2ccccc2)cc1 (some centres undefined) | 0.0045 |
| C=CC[C@]1(C(=O)NCC(O)CO)N=C(c2ccc(OCCCO)cc2)O[C@H]1c1ccccc1 (some centres undefined) | 1.3 |
| CCOC(=O)C1=CC[C@@H](c2ccccc2)N(S(=O)(=O)c2ccc(C)cc2)[C@H]1C | 0.689 |
| O=C1O[C@H](c2ccccc2)[C@H](c2ccccc2)N2[C@H]1[C@@H](C(=O)NC[C@H](O)c1ccccc1)[C@]1(C(=O)Nc3ccc(C#CC4=CCCCC4)cc31)[C@H]2c1ccc(OCCO)cc1 | 0.402 |
| COC(=O)Cn1c(C(=O)N2CCCC2)cc2c1C[C@H]1CN(C(=O)c3ccccc3)[C@@](Cc3ccc(OC)cc3)(C(=O)OC)[C@@H]21 | -0.268 |
| COC(=O)C1=CC(c2ccc(CO)cc2)=CC(c2cccs2)N(Cc2cccc(OC(F)(F)F)c2)C=C1C(=O)OC (centres undefined) | 0.641 |
| O=C/C=C/c1ccccc1Cl | 0.399 |
| CCOC(=O)C[C@H]1[C@H](OC(=O)c2ccccc2-c2ccccc2)[C@@H](NC(=O)C2CCCCC2)c2cc(OCCCO)ccc2N1C(=O)c1ccccc1 | -0.175 |
| CC1=C([C@H](O)CCc2ccccc2)[C@H](CO)[C@@H]2C(=O)N(Cc3ccccc3)C(=O)[C@@H]2C1 | -0.222 |
| C#CCCCON=C1C[C@@H](O)[C@@H](O)[C@@H]2[C@@H]3C(=O)N(Cc4ccc5c(c4)OCO5)C(=O)[C@@H]3CC[C@H]12 | 0.786 |
| CC(C)CNC(=O)[C@@]1(C)c2ccccc2C(=O)N(Cc2ccc(OC(F)(F)F)cc2)[C@H]1c1ccc(CO)cc1 | 0.559 |
| CCCC=C(CCC)[C@@H](NC(=O)c1ccccc1)c1ccccc1 | 0.139 |
| CO[C@H]1O[C@H](CO)[C@@H](OC(=O)Nc2ccccc2)[C@H](OC(=O)Nc2ccc3c(c2)OCO3)[C@@H]1OC(=O)Nc1ccc2c(c1)OCO2 | 0.759 |
